Reference: PubChem BioAssay AID1508623 (National Center for Advancing Translational Sciences (NCATS), 2021)
Out of some 48,000 compounds screened, about 450 (0.94%) were called active. Inconclusive results (about 19%) are left out. What follows is part of a selection rich in actives, with near analogues and random picks from the rest. Unmarked numbers belong to inactive results. Calls follow the shape of the dose curve; as a rule, active = well fitted inhibition curve with a large enough effect; inconclusive = small, poorly fitted or top-dose-only effect; inactive = no such curve, though single readings can be large or run the other way.

test: Primary qHTS for Identification of Small Molecule Inhibitors of Huntingtin Promoter Activity; conditions: HEK293 HTT promoter firefly luciferase reporter (activity 0% = vehicle and -100% = no light), 24 h; series mostly up to 57.5 µM; activity change, negative = inhibition: at the top concentration; also: nearly all actives have a fitted effect of over 50% in size
Description: Assay Provider: Russell L. Margolis M.D.
Department Neurology, Johns Hopkins University School of Medicine, Baltimore, MD
Huntington's Disease (HD) is a neurodegenerative disorder caused by a CAG repeat expansion in exon 1 of huntingtin (HTT). While there are currently no disease-modifying treatments for HD, recent efforts have focused on development of nucleotide-based therapeutics to lower HTT expression. As an alternative to siRNA or oligonucleotide methods, we hypothesized that suppression of HTT expression might be accomplished by small molecules that either (1) directly decrease HTT expression by suppressing HTT promoter activity or (2) indirectly decrease HTT expression by increasing the promoter activity of HTT-AS, the gene antisense to HTT that appears to inhibit expression of HTT.
We developed and employed a high throughput screen for modifiers of HTT and HTT-AS promoter activity using luminescent reporter HEK293 cells; of the 52,041 compounds tested, we identified 898 replicable hits. We used a rigorous stepwise approach to assess compound toxicity and the capacity of the compounds to specifically lower huntingtin protein in 5 different cell lines, including HEK293 cells, HD lymphoblastoid cells, mouse primary neurons, HD iPSCs differentiated into cortical-like neurons, and HD hESCs. We found no compounds which were able to lower huntingtin without lowering cell viability in all assays, though the potential efficacy of a few compounds at non-toxic doses could not be excluded.
SEQUENCE No. (1, 2, 3, etc.); […] (e.g., Cells, Incubation, Reagent, etc.); VALUE and DESCRIPTION.
1; Reagent; 4 uL; 2,500 Hek293 luciferase reporter cells per wells
3; Compound; 23 nL; Control inhibitor / compound library
5; Reagent; 2.5 uL; Firefly Luc reagent; Dual-Glo Luciferase Reporter Assay System (Promega)
6; Time; 10 min; room temperature incubation
7; Detection; Luminescence; FLuc
NOTES (numbers refer to sequence above)
1; High-throughput screening, measuring luminescence from a Hek293 luciferase reporter, was performed in 1,536 well white-walled tissue-culture treated plates. 2,500 cells were plated in 4 µL of Opti-MEM per well using a Multidrop Combi Reagent Dispenser (ThermoFisher).
2; Assay plates were cultured for 24 hours.
3; Control inhibitor (PTC124; final concentration of 50 uM) and compound library (at final concentrations of 460 nM - 57.5 uM) were added to the assay plate using the Kalypsis Pintool Robotic System equipped with 1536 pinheads.
4; Cells were then incubated for 24 hours at 37 degrees C prior to luminescence measurements.
5; In all cases, luminescence was measured using the Dual-Glo Luciferase Reporter Assay System (Promega) following the manufacturer's instructions.
6; Room temperature incubation.
7; Luminescence signal was obtained using the PerkinElmer ViewLux plate reader. Results were normalized to vehicle control (0% activity) and zero RLU (-100% activity).
Potency is read from the fitted curve at half-maximal effect.

Row | SMILES | activity change, negative = inhibition [%] | Potency
1 | CCc1cccc(CC)c1NC(=O)Cn1c(=O)c(-c2cc(C)ccc2NC(C)=O)nc2ccccc21 | -3.39 | –
2 | CCNC(=O)CC1C(=O)N(c2ccc(F)cc2)C(=O)N1Cc1ccc(C)cc1 (centres undefined) | -7.1 | –
3 | COc1ccccc1Cc1nc2ccccc2nc1SCC(=O)N1CCCc2ccccc21 | -3.18 | –
4 | COc1ccc(NC(=O)c2ccco2)cc1NC(=O)c1ccc(C#N)cc1F | -8.77 | –
5 | CCC(=O)Nc1cccc(-c2nc3cc(C)ccc3o2)c1 | 16 | –
6 | COc1ccc(OC)c(-n2nnc3c(sc4nc(C)c(Br)c(C)c43)c2=O)c1 | -16 | –
7 | Cc1cc(O)c(C(c2ccccc2)N2CCN(c3ccccc3F)CC2)c(=O)n1Cc1ccco1 (centres undefined) | -5.4 | –
8 | COC(=O)c1ccc(OC)c(Cn2c(=O)n(Cc3ccccc3)c(=O)c3c2c2cc(OC)ccc2n3C)c1 | -9.45 | –
9 | O=S(=O)(c1ccccc1)c1nc(-c2ccc(Cl)cc2Cl)oc1N1CCCCC1 | -9.26 | –
10 | CCOC(=O)c1oc2ccc(S(=O)(=O)n3nc(-c4ccccc4OC)cc3N)cc2c1C | – | 12.6 µM (active)
11 | CCOC(=O)N1CCc2c(sc(NCc3cccc(F)c3)c2C(=O)Nc2ccccc2OCC)C1 | -12.3 | –
12 | COCCCNC(=O)CN1C(=O)CSc2ccc(S(=O)(=O)N3CCOCC3)cc21 | -9.25 | –
13 | COc1cccc(Cn2c(SCc3ccc(C(=O)N4CCCCC4)cc3)nc3ccncc32)c1 | – | 12.6 µM (active)
14 | O=C(c1cccc(Cl)c1)N1CCN(CCc2ccncc2)CC1 | -11.7 | –
15 | Cc1oc(-c2ccccc2F)nc1CN1CCC(C(=O)NCCc2ccc(Cl)cc2)CC1 | -11.4 | –
16 | COC(=O)c1sccc1S(=O)(=O)N(CC(=O)Nc1ccc(C)c(F)c1)c1ccc(C)c(C)c1 | -10.9 | –
17 | Cc1ccc(NC(=O)CSc2nc3c([nH]c4ccccc43)c(=O)n2-c2ccccc2)c(C)c1 | -11.7 | –
18 | Cc1ccc2nc(COc3cccc(NC(=O)c4cccc(Cl)c4)c3)cc(=O)n2c1 | -0.53 | –
19 | CCOC(=O)c1ccc(NC(=O)Cn2c(=O)cc(C)c3c(C)nn(-c4cccc(F)c4)c32)cc1 | -8.8 | –
20 | CCc1ccccc1NC(=O)c1ccc2c(c1)CCN2S(C)(=O)=O | -3.42 | –
21 | CCN(CCCNC(=O)Cn1ncc2c([nH]c3ccccc32)c1=O)c1cccc(C)c1 | 1.31 | –
22 | CCCNC(=O)c1ccc2c(c1)ncn2-c1ccc(C)cc1C | -9.41 | –
23 | CCN(CCCNC(=O)c1cc2c(=O)n(CC)c3ccccc3c2s1)Cc1ccccc1 | 3.33 | –
24 | COc1ccc(CCNC(=O)c2ccc(CSCc3ccc(C)cc3)o2)cc1OC | – | 25.1 µM (active)
25 | CC1CCN(c2nc3ccc(C(=O)N4CCN(c5ccccc5)CC4)cc3s2)CC1 | – | 1.12 µM (active)

Row | SMILES | activity change, negative = inhibition [%] | Potency
26 | Cc1ccc(Nc2ccc3cc(S(=O)(=O)N4CCCCC4)ccc3n2)cc1F | -16.1 | –
27 | COc1ccc2c(c1)C=C(C(=O)NCc1cc(Br)ccc1OC)CO2 | -23.7 | –
28 | CCCn1c(NCc2ccc(N(CC)CC)cc2)nc2ccccc21 | -20.8 | –
29 | Cc1c(Cl)cccc1NC(=O)c1noc2c1CCCC2 | 57.4 | –
30 | COc1cccc(C(=O)c2sc3nc(-c4ccccc4)cc(C(F)(F)F)c3c2N)c1 | -24.4 | –
31 | Cc1ccc(Cl)cc1N1CCN(C(=O)CN2C(=O)COc3ccc(S(=O)(=O)N4CCOCC4)cc32)CC1 | -16.6 | –
32 | Cc1ccc(Oc2c(C(F)(F)F)oc3c(CN4CCCCC4)c(O)ccc3c2=O)cc1 | -41.6 | –
33 | Cc1oc2ncnc(N3CCOCC3)c2c1C(=O)NCCc1ccccc1 | 19.5 | –
34 | O=C1NC(=O)C(=Cc2cccc(C(F)(F)F)c2)S1 | -7.73 | –
35 | Cn1c(=O)n(Cc2c(F)cccc2Cl)c(=O)c2c1nc1n2CCN1c1ccc(F)cc1 | -1.17 | –
36 | Cc1cccc(C)c1NC(=O)c1ccc(N)cc1 | 2.97 | –
37 | COc1ccc(-c2cccc(NS(=O)(=O)c3cc(C)c(OC)c(C)c3C)c2)nn1 | – | 11.2 µM (active)
38 | CCC(Sc1nnc(-c2ccc(OC)cc2)c(-c2ccc(OC)cc2)n1)C(=O)NC1CCCCC1 (centres undefined) | 5.07 | –
39 | CC(=O)N1CCCc2cc(S(=O)(=O)Nc3ccc(Cl)cc3F)ccc21 | -28.1 | –
40 | CCc1nn(CC(=O)N2CCN(c3cccc(C(F)(F)F)c3)CC2)c(=O)c2cc3occc3n12 | -13 | –
41 | COc1cccc(-n2c(=O)c3c(C)c(C(=O)N(C)C)sc3n(Cc3cccc(C)c3)c2=O)c1 | -4.23 | –
42 | CCc1cccc(NC(=O)CN(C)S(=O)(=O)c2ccc3[nH]c4c(c3c2)CCCC4)c1 | -24.5 | –
43 | CC(C)c1ccc(NC(=O)C2CCN(c3nc(-c4ccc(C(C)C)cc4)no3)CC2)cc1 | – | 0.0891 µM (active)
44 | Cc1sc(C2C(C#N)=C(N)N(c3cccc(Cl)c3)C3=C2C(=O)CCC3)cc1CN1CCOCC1 (centres undefined) | -8.58 | –
45 | CC(=O)c1ccc(NC(=O)C2CCN(S(=O)(=O)c3c(C)noc3/C=C/c3ccc(C)cc3)CC2)cc1 | -21 | –
46 | CCOc1ccccc1N(CC)C(=O)Nc1cn(C)c(=O)c2ccccc12 | -16.3 | –
47 | CCc1ccc2oc(-c3ccc(C)c(NC(=O)/C=C/c4ccco4)c3)nc2c1 | 19.2 | –
48 | Cc1ccc(S(=O)(=O)n2nc(C)c(S(=O)(=O)N3CCCCCC3)c2C)cc1 | -15.8 | –
49 | COc1ccc(CCNS(=O)(=O)c2cc(-c3cc(C)no3)ccc2C)cc1OC | -17.2 | –
